# Source: PubChem BioAssay (Tox21)
# Several values for one entry are separate records, joined by “and”; a condition that tells them apart may be missing. Equal values may be shown once. Records with an inconclusive call do not appear. Entries that show only a call come without a potency. Some compounds were tested as several samples or in several runs, with calls that do not always agree. Activity calls are given as the source filed them. Calls follow the shape of the dose curve; as a rule, active = well fitted cell-killing curve with a large enough effect in the repeat runs; inconclusive = weak or mixed curves, or effect the other way; inactive = flat fitted curve, though single readings scatter.
# Assay: qHTS assay to identify small molecule that activate the aryl hydrocarbon receptor (AhR) signaling pathway - cell viability counter screen (AID 743086); also: nearly all actives have a fitted effect of over 45% in size
# Conditions: HepG2-AhR-luc viability, CellTiter-Fluor, 24 h; series mostly up to 70.3 µM
# Text: U.S. Tox21 Program National Center for Advancing Translational Sciences [NCATS] NIH Chemical Genomics Center [NCGC] U.S. Environmental Protection Agency [EPA] National Institutes of Environmental Health Sciences [NIEHS] National Toxicology Program [NTP] U.S. Food and Drug Administration [FDA] Tox21 Assay overview: The Aryl hydrocarbon Receptor (AhR), a member of the family of basic helix-loop-helix transcription factors, is crucial to adaptive responses to environmental changes. AhR mediates cellular responses to environmental pollutants such as aromatic hydrocarbons through induction of phase I and II enzymes but also interacts with other nuclear receptor signaling pathways A cell based HepG2-AhR-luc assay (HG2L7.5c1 cell line, developed by Dr. Michael S. Denison, University of California at Davis) was used to assess the activation of AhR. HepG2 (human hepatocellular carcinoma) cells were stably transfected with an Ah receptor-responsive firefly luciferase reporter gene plasmid containing 20 dioxin responsive elements and luciferase reporter gene. Increased luciferase activity can be used to identify the compounds that induce AhR activation. The cytotoxicity of the compounds screened against the HepG2-AhR-luc cell line was tested in parallel by measuring the cell viability using CellTiter-Fluor assay in the same wells.
# Tox21 Assay Protocol Summary: 4000 cells in 5 uL/well were dispensed into white wall/solid bottom 1536-well plates using a Multidrop Combi (Thermo Fisher Scientific Inc., Waltham, MA) dispenser. After the assay plates were incubated at 37C for 5 h, 23 nL of compound or DMSO vehicle was transferred to the assay plates by a pintool station (Kalypsys, San Diego, CA). The plates were incubated at 37C for 24 hr. For cell viability measurement, 1 ul/well of CellTiter-Fluor reagent (Promega, Madison, WI) was added into the assay plates using a Flying Reagent Dispenser (FRD) (Aurora Discovery, CA),and then the assay plates were incubated at 37C for 30 min. The fluorescence intensity in the plates was measured using a ViewLux plate reader (PerkinElmer, Shelton, CT), followed by the addition of 4 uL of ONE-Glo Luciferase Assay reagent (Promega) using an FRD (Aurora Discovery). After the assay plates were incubated at room temperature for 30 min, luminescence intensity was measured using a ViewLux plate reader (Perkin Elmer).
# Potency is read from the fitted curve at half-maximal effect.
row,Compound,Potency
1,CC(Cl)(Cl)C(=O)O,inactive
2,CCCCCCCCCCCC(=O)O,inactive
3,O=C(O)C(Cl)Cl,inactive
4,CC(=O)O,inactive
5,CNC,inactive
6,O=P1(N(CCCl)CCCl)NCCCO1 (stereo not given),inactive
7,OCCOc1ccccc1,inactive
8,O=C(O)CC(O)(CC(=O)O)C(=O)O,inactive
9,CCCn1cc[n+](C)c1,inactive
10,CCC[N+]1(C)CCCC1,inactive
11,CCCCn1cc[n+](C)c1C,inactive
12,CCOP(=S)(OCC)Oc1ccc2c(C)c(Cl)c(=O)oc2c1,inactive
13,CCCC[n+]1cccc(C)c1,inactive
14,CCCCCCCCCCCCCCCCn1cc[n+](C)c1,62.4 µM (active) and inactive and 30.7 µM (active)
15,CCCCCCCCCCn1cc[n+](C)c1,inactive
16,Cc1cc(-c2ccc(N)c(C)c2)ccc1N,inactive
17,Oc1cccc2cccnc12,inactive and 18.8 µM (active) and 2.05 µM (active)
18,C1CCC(NC2CCCCC2)CC1,inactive
19,Nc1ccc(Cl)cc1,inactive
20,CCCCCC[n+]1ccccc1,inactive

row,Compound,Potency
1,Nc1ccccc1,inactive
2,O=[N+]([O-])O,inactive
3,CCCCCCCCCCCCOS(=O)(=O)O,inactive
4,C[N+](C)(C)Cc1ccccc1,inactive
5,C=CCOC(Cn1ccnc1)c1ccc(Cl)cc1Cl (stereo not given),inactive
6,Cc1cc(Cl)ccc1OCC(=O)O,inactive
7,CC(=O)[O][Hg][c]1ccccc1,9.44 µM (active) and 4.29 µM (active) and 4.86 µM (active)
8,O=C(O)C(Cl)(Cl)Cl,inactive
9,COc1ccc(N)cc1,inactive
10,CCCC[N+]1(C)CCCCC1,inactive
11,CCC[N+]1(C)CCCCC1,inactive
12,CC[n+]1ccccc1,inactive
13,O=c1nc(O)n(Cl)c(=O)n1Cl,inactive
14,COCC(=O)N(c1c(C)cccc1C)C(C)C(=O)OC (stereo not given),inactive
15,CCCCCCCCn1cc[n+](C)c1,inactive
16,CN(C)[C@@H]1C(=O)C(C(N)=O)=C(O)[C@@]2(O)C(=O)C3=C(O)c4c(O)cccc4[C@@](C)(O)[C@H]3[C@H](O)[C@@H]12,inactive
17,O=[N+]([O-])c1ccccc1O,inactive
18,C[C@]12CCC(=O)C=C1CC[C@@H]1[C@@H]2CC[C@]2(C)C(=O)CC[C@@H]12,inactive
19,O=C(O)c1nc(Cl)ccc1Cl,inactive
20,CCCCn1cc[n+](C)c1,inactive
